ROMK mod: modulates human ROMK potassium channel activity; P48048; Tet-inducible ROMK, thallium flux fluorescence; actives lie on both sides; B-score at 10 µM; 2% of 130,000 active; AID 1918;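 active means signal ratio slope over the read window, or its plate-corrected B-score, at least 3 SD from the plate mean, either direction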;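 further: B-score of the F/F0 ratio slope over 7 to 12 s after thallium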
Target sequence (P48048 whole entry, looked up): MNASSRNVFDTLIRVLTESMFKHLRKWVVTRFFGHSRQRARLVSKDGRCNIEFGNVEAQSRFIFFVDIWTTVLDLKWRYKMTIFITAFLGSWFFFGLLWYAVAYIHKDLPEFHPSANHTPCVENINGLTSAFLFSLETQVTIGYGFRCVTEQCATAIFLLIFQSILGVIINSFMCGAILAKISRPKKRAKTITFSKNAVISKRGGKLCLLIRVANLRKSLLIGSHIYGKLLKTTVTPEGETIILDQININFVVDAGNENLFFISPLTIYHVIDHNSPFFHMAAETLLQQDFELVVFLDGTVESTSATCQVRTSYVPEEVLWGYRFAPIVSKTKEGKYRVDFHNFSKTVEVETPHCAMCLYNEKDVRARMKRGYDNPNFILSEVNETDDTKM
Calpain2 inh: inhibitors of pig calpain II | purified calpain II, fluorogenic peptide substrate, 30 min | inhibition, % at 16 µM | 0.37% of 220,000 active | AID 1236;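 active means inhibition above about 50%, limit read from the data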
Cl transport mod: KCC2 (human) Cl- transport modulation | Q9H2X9 | KCC2 cells, thallium flux FluoZin-2 fluorescence | B-score of Tl+ flux slope (higher = more flux/activation; lower = inhibition) at 10 µM | 2.2% of 190,000 active | AID 1456;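 active means thallium flux slope and its plate-corrected score both differing from the plate sample mean at a set confidence after two filtering rounds, in either direction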;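 further: slope of fluorescence scaled to starting intensity during 10 to 20 s after thallium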
Lmaj promast: inhibitors of Leishmania major promastigote growth. inhibition, % at 10 µM. 9% of 200,000 active. Leishmania major promastigotes, resazurin fluorescence viability; in the data active means inhibition above about 50%;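 further: promastigotes grown with compound for 44 hours at 28 °C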
WT yeast gro inh: growth inhibition of WT yeast, mitochondrial fusion screen; mitochondrial fusion phenotypic screen, WT strain; inhibition, % at 10 µM; 2.1% of 190,000 active; in the data active means inhibition above about 58%; tested in S. cerevisiae
KCC2 secondary: KCC2 (human) modulation, secondary assay. shares compounds with Cl transport mod. HEK293-KCC2, thallium flux, FluoZin2 fluorescence; active compounds read high. normalised thallium flux (F/F0 slope) at 10 µM. 15% of 3,700 active. AID 1713;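 active means thallium flux slope above the same plate's solvent-only control mean plus 3 SD; inconclusive means the two replicate wells disagree; inactive means no significant difference from solvent-only control wells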
KCC2 bumet counter: thallium flux despite bumetanide block in KCC2 cells, secondary assay 3; shares compounds with Cl transport mod; HEK293-KCC2 + bumetanide/ouabain, thallium flux FluoZin2; active compounds read high; normalized thallium flux at 10 µM; 49% of 3,700 active;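 active means thallium entry rate above the same plate's blocked-transporter control wells by more than 3 SD; inconclusive means the two repeat wells disagree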;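 further: raw slope of fluorescence over initial fluorescence between 10 and 20 s after thallium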
KCC2 sec2: confirmation of human KCC2 transport modulators. normalized thallium flux at 10 µM. HEK293-KCC2, thallium flux FluoZin2 fluorescence; actives lie on both sides; F/F0 rise rate, 10–20 s post-thallium. 23% of 3,700 active. AID 1715. shares compounds with Cl transport mod;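 active means thallium flux slope more than 3 SD above or below the plate's solvent-only control mean, mostly below; inconclusive means the two repeat wells disagreed; inactive means no significant shift from solvent-only controls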;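 further: raw slope with 0.1% DMSO as baseline and bumetanide as block control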
HEK293 Tl flux: parental HEK flux effect, counter-screen | 46% of 3,700 active | HEK293 parental cells, thallium flux FluoZin2, ouabain; baseline-ratio fluorescence slope, 10–20 s after thallium | thallium flux rate (normalised fluorescence) at 10 µM | shares compounds with Cl transport mod;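 active means thallium flux rate significantly above the same plate's solvent-only control wells, beyond their mean plus 3 SD; inconclusive means the two replicate wells gave conflicting results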
KCC2 retest ouab: modulates human KCC2 on retest with ouabain | HEK293-KCC2, thallium flux FluoZin2 fluorescence; bidirectional: low = inhibitor, high = activator | 48% of 3,700 active | shares compounds with Cl transport mod | raw Tl+ flux slope (below DMSO = inhibition, above = activation) at 10 µM;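 active means thallium flux slope beyond 3 SD from same-plate DMSO control mean in most replicates, usually higher, sometimes lower; inconclusive means repeat tests gave conflicting results; inactive means no significant difference from controls in most replicates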;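 further: slope of initial-normalized fluorescence between seconds 10 and 20 after thallium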
HEK293 Tl flux2: counter-screen for KCC2 modulators: effect in parental HEK293 cells. thallium flux FluoZin-2 fluorescence slope. shares compounds with Cl transport mod. 33% of 3,700 active. thallium flux slope at 10 µM. AID 1718;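 active means thallium flux slope above the same plate's solvent-control mean plus 3 SD in both duplicate wells; inconclusive means duplicate wells that disagreed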;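 further: run without ouabain in cells lacking the KCC2 cotransporter; slope of fluorescence scaled to its starting value between 10 and 20 s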
* marks the source's active call; other numbers are inactive results; i = inactive; ? = inconclusive; · = no result shown. Shown are actives, neighbours in structure and some others; about 12% of the full set was active somewhere.

SMILES | ROMK mod | Calpain2 inh | Cl transport mod | Lmaj promast | WT yeast gro inh | KCC2 secondary | KCC2 bumet counter | KCC2 sec2 | HEK293 Tl flux | KCC2 retest ouab | HEK293 Tl flux2
O=c1cc(-c2ccccc2Cl)oc2c([N+](=O)[O-])c(O)cc(O)c12 | -0.791 | -11.6 | -6.95* | 11.0 | 24.4 | 0.00622 | ? | 0.0185* | 0.00571* | 0.0108* | ?
Clc1ccccc1CN1CCN(/N=C/C=C\c2ccco2)CC1 | 0.614 | -8.5 | -0.229 | -2.6 | -6.8 | · | · | · | · | · | ·
Cc1[nH]c2ccccc2c1/C=C(\C#N)C(=O)NCc1ccccc1 | -0.249 | -17.0 | 0.564 | -9.9 | -17.3 | · | · | · | · | · | ·
COc1ccc(C(=O)Nc2cccc3c2C(=O)NC3=O)cc1S(=O)(=O)N1CCOCC1 | 0.153 | -209.0 | · | 1.0 | -13.2 | · | · | · | · | · | ·
Cc1ccc(NC(=S)N(CCN(C)C)Cc2cc3cccc(C)c3[nH]c2=O)cc1 | -1.26 | 27.5 | 0.408 | 26.6 | 10.0 | · | · | · | · | · | ·
CSc1cccc(NS(=O)(=O)c2ccc3c(c2)oc(=O)n3C)c1 | · | 6.5 | -0.369 | -1.1 | -9.4 | · | · | · | · | · | ·
Oc1ccc(Cl)cc1C1=NNC(c2cccs2)C1 (centres undefined) | · | -1.2 | 68.4* | · | · | 0.00995 | 0.0979* | ? | 0.0612* | 0.0771* | 0.0231*
O=C1/C(=C/c2ccccc2O)SC(=S)N1Cc1cccnc1 | · | 21.5 | 10.1* | 87.7* | 10.2 | 0.00625 | 0.0173* | ? | 0.0245* | 0.0273* | 0.0231*
NC1=NC[C@@H](Cc2ccc(O)cc2)N1CCc1cc(C(F)(F)F)cc(C(F)(F)F)c1 | · | 32.9 | -3.19* | · | · | 0.00557 | 0.00448 | 0.0224* | 0.00763 | 0.0136* | 0.00961
CCOc1cc(CNCCc2ccc(S(N)(=O)=O)cc2)cc(Cl)c1OCc1ccccc1 | -2.27 | 26.1 | · | 100.5* | 11.6 | ? | 0.00458 | 0.0307 | 0.00811 | 0.0171 | 0.0112
O=C(c1ccc2c(=O)n(-c3ccccc3)c(=S)[nH]c2c1)N1CCCCC1 | -0.0479 | 17.9 | -1.4 | -1.7 | -0.1 | · | · | · | · | · | ·
O=C1CC(c2ccccc2)CC2=C1C(c1ccccn1)Nc1ccccc1N2 (centres undefined) | -2.37 | 10.6 | 0.684 | 19.5 | -0.2 | · | · | · | · | · | ·
CC(C)n1cc(CN2CCN(CCc3ccccc3)C(CCO)C2)cn1 (centres undefined) | 1.12 | 13.1 | -0.33 | 27.6 | 3.9 | · | · | · | · | · | ·
O=C(Cc1cccs1)NC1CCCC1 | 0.13 | -20.8 | 1.03 | -6.0 | -6.5 | · | · | · | · | · | ·
O=S(=O)(c1ccc(Cl)s1)N1CCCCC1 | -0.0033 | -12.6 | · | -4.8 | -14.5 | · | · | · | · | · | ·
COc1ccc2[nH]c3c(NCCN4CCCCC4)ncnc3c2c1 | · | -209.4 | -5.21* | 40.1 | -4.9 | 0.00678 | 0.00459 | 0.0284 | 0.00732 | 0.0192 | 0.0106
CCCn1nnc(NC(=S)NC(=O)c2ccc(-c3ccc(Br)cc3)o2)n1 | · | 11.4 | 18.7* | · | · | ? | 0.0152* | 0.0284 | 0.0149* | 0.057* | 0.0106
O=C(CCN1CCN(Cc2ccccc2)CC1)Nc1cccc(Cl)c1 | · | -19.4 | -3.77* | 89.0* | -2.7 | 0.00566 | 0.00518 | 0.0241* | 0.00781 | 0.0145* | 0.00987
COc1ccc(-c2cc(C(=O)Nc3c(C)n(C)n(-c4ccccc4)c3=O)no2)cc1OC | 0.122 | 4.8 | -0.873 | -6.2 | -6.8 | · | · | · | · | · | ·
Oc1ccc(-c2n[nH]c(=S)n2Cc2ccco2)cc1 | 0.485 | 0.5 | 1.39 | -9.2 | 25.0 | · | · | · | · | · | ·
S=C(NNc1ccnc2cc(Cl)ccc12)Nc1ccccc1Cl | -0.0418 | -26.3 | 0.236 | 42.4 | 41.7 | · | · | · | · | · | ·
O=C(NNC(=O)c1ccc(-c2ccccc2)cc1)c1ccccc1 | · | -11.9 | -3.66* | -5.4 | 10.4 | 0.00711 | ? | 0.0277 | 0.00745 | 0.0159 | ?
CC(C)CC(=O)NC1(C(F)(F)F)C(=O)Nc2c1c(=O)n(C)c(=O)n2C (centres undefined) | 0.954 | -6.8 | -3.54* | -8.7 | 8.1 | 0.00622 | 0.0051 | 0.0333 | 0.00824 | 0.0206 | 0.0106
CCOCc1[nH]c(=S)[nH]c(=O)c1Cc1ccc(OCC(C)C)cc1 | 0.289 | -15.6 | 21.9* | -4.0 | -1.0 | 0.0138* | 0.061* | 0.0389 | ? | 0.0395* | ?
COCCNC(=O)/C(C#N)=C/c1cc(Br)c(O)c(OC)c1 | -0.338 | 15.5 | -0.00628 | 12.0 | -17.9 | · | · | · | · | · | ·
SMILES | ROMK mod | Calpain2 inh | Cl transport mod | Lmaj promast | WT yeast gro inh | KCC2 secondary | KCC2 bumet counter | KCC2 sec2 | HEK293 Tl flux | KCC2 retest ouab | HEK293 Tl flux2
CCCCCCN1N=C(C)C(C(=O)c2ccc(Cl)cc2)C1=O (centres undefined) | 0.608 | -5.6 | 4.95* | -5.4 | 12.4 | 0.0125* | 0.0254* | 0.0331 | 0.0136* | 0.0324* | ?
O=S1(=O)C=C(SCc2ccc(F)cc2)Nc2ccccc21 | -1.04 | 14.6 | -4.34* | 8.1 | 3.1 | 0.00783 | 0.00632 | 0.0278 | 0.00714 | 0.0269* | 0.0105
C[C@@]12CCC=C[C@H]1[C@H](c1ccc(F)c(/C=C/c3ccccc3)c1)N(Cc1ccccc1)C2=O | · | -9.5 | 0.0999 | · | · | · | · | · | · | · | ·
CCOC(=O)Cn1c(=O)oc2cc(S(=O)(=O)N3CCc4ccccc43)ccc21 | · | -2.9 | -3.26* | 59.6* | 4.3 | 0.00924 | 0.00601 | 0.0312 | 0.0083 | 0.0211 | 0.0108
CCOC(=O)C1CCN(c2c(NCCC(C)C)c(=O)c2=O)CC1 | · | -1.1 | -0.0355 | · | · | · | · | · | · | · | ·
COCCn1c(SCc2csc(-c3ccccc3)n2)nc2ccccc21 | -1.58 | -0.6 | -3.48* | 2.2 | 39.6 | 0.00566 | 0.00494 | 0.0286 | 0.00509* | 0.0153* | 0.00907
CCOc1ccccc1N1CCN(Cc2cnc(-c3ccccc3)[nH]2)CC1 | -1.63 | -25.0 | -1.27 | · | · | · | · | · | · | · | ·
CCCCc1c(C)nc2cc(-c3ccco3)[nH]n2c1=O | · | -31.3 | 4.46* | · | · | 0.00726 | 0.0139* | 0.0323 | 0.0129* | ? | 0.015*
S=c1[nH]nc(Cc2cccc3ccccc23)o1 | -0.375 | 6.4 | -8.04* | -5.4 | 7.0 | 0.00585 | 0.00518 | 0.0153* | 0.00765 | ? | 0.01
Cc1ccsc1C(=O)Nc1cccc(S(=O)(=O)N(C)C)c1 | 0.0313 | 2.0 | 0.266 | -3.6 | -4.5 | · | · | · | · | · | ·
Cc1ccc(-c2csc(Cc3nc(-c4cc5ccccc5oc4=O)cs3)n2)cc1 | 0.375 | -57.6 | · | -8.3 | 24.9 | 0.0166 | 0.00505 | 0.0289 | 0.00703 | 0.0155 | 0.00971
CC1=CC(C)(C)NC(=S)N1c1ccc(C)cc1 | -0.512 | -72.8 | -0.567 | -1.6 | -12.6 | · | · | · | · | · | ·
